# Data reported in PubChem BioAssay (EPA / NIEHS).
# Results filed as inconclusive are left out. Active and inactive are the calls of the source. The calls were made as follows, unless noted: active = hit-call score of the fitted dose curve at least 0.9, where 1 is the maximum; inconclusive = response in the unintended direction; inactive = score below 0.9.
# What was measured:
# [1] = molecular target: bovine Gamma-Aminobutyric Acid Type A Receptor Agonist (GABAR Agonist), GABRA1 (gene 780973) (UniProt P08219); test: NVS_LGIC_bGABAR_Agonist: NovaScreen (NVS) Ligand-Gated Ion Channel Assay for bovine Gamma-Aminobutyric Acid Type A Receptor Agonist (GABAR Agonist) (AID 2283338)
# Sequence of bovine Gamma-Aminobutyric Acid Type A Receptor Agonist (GABAR Agonist), GABRA1 (gene 780973) (P08219 whole entry, looked up): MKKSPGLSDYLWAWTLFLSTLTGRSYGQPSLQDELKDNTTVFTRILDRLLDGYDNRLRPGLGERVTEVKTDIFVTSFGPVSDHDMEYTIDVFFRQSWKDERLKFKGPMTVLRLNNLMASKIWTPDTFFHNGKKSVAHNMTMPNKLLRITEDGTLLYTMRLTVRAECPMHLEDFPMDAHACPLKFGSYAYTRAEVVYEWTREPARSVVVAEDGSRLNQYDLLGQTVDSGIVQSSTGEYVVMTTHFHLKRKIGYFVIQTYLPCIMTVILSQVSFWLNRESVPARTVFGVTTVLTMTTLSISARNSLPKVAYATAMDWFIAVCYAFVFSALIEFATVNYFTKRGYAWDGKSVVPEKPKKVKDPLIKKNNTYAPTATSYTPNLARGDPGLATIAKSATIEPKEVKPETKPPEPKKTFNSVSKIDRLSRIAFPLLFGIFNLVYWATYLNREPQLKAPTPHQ
# How it was run: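 Radioligand binding to bovine cerebellar membranes in agonist format, read by filter-based scintillation counting after 1 h. Primary screen in duplicate at 25 uM, with actives followed in concentration series. Gain of signal versus DMSO.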
# [2] = molecular target: Small conductance calcium-activated potassium channel protein 1 (Rattus norvegicus) (UniProt P70606); test: NVS_IC_rKCaCh: NovaScreen (NVS) Ion Channel Assay for rat Potassium Channel, Ca2+ Act., VI (KCaCh) (AID 2283336)
# Sequence of Small conductance calcium-activated potassium channel protein 1 (Rattus norvegicus) (P70606 whole entry, looked up): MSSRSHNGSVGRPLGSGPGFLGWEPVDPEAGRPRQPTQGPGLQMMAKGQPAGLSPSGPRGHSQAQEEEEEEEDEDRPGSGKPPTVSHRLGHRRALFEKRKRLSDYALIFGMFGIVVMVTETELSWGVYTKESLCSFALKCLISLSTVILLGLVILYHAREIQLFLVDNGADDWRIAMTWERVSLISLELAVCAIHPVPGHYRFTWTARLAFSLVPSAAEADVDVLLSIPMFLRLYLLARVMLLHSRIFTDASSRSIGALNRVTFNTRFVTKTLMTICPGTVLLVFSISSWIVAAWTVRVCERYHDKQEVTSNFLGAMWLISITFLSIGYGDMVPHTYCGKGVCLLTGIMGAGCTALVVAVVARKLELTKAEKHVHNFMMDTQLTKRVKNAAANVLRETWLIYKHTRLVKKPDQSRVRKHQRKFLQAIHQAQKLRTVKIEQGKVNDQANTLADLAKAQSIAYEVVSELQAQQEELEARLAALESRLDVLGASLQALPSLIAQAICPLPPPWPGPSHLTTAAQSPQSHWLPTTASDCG
# How it was run: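 Filter-based scintillation counting of radioligand bound to rat forebrain membrane preparations, measured 1 h after compound addition. Primary screen used 25 uM in duplicate, with concentration-response follow-up; signal decrease relative to DMSO marks activity.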
# [3] = molecular target: rat Peripheral-type Benzodiazepine Receptor (PBR), Tspo (gene 24230) (UniProt P16257); test: NVS_MP_rPBR: NovaScreen (NVS) Membrane Protein Assay for rat Peripheral-type Benzodiazepine Receptor (PBR) (AID 2283335)
# Sequence of rat Peripheral-type Benzodiazepine Receptor (PBR), Tspo (gene 24230) (P16257 whole entry, looked up): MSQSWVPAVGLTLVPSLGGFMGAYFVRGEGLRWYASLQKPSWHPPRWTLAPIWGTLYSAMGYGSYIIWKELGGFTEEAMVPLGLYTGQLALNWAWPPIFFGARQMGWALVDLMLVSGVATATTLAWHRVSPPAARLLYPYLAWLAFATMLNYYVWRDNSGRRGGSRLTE
# How it was run: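 Single-concentration duplicate screening at 25 uM preceded concentration-series retesting of actives. Binding of a specific radioligand to rat kidney membrane PBR was read by filtration radiodetection after 1 h, with plate-wise positive and negative controls.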
# [4] = molecular target: Sodium channel protein type 1 subunit alpha (Rattus norvegicus) (UniProt P04774); test: NVS_IC_rNaCh_site2: NovaScreen (NVS) Ion Channel Assay for rat Sodium Channel, Site 2 (NaCh) (AID 2283322);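 also: hit means loss of radioligand binding signal relative to DMSO so AC50 marks displacement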
# How it was run: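 Initial duplicate single-point testing at 25 uM, followed by concentration-response runs for actives. Binding of radioligand to rat forebrain membranes quantified after 1 h via filter-based radiodetection.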
# [5] = NVS_IC_rCaDHPRCh_L: NovaScreen (NVS) Ion Channel Assay for rat Calcium Channel, Type L, Dihydropyridine Site (CaDHPRCh_L) (AID 2283320)
# How it was run: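 Rat cortex membrane preparation; dihydropyridine-site radioligand displacement read 1 h post-dose by filtration and scintillation. Primary single-point screen 25 uM in duplicate, then concentration series to 50 uM maximum; DMSO as negative control.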
# [6] = molecular target: rat Glutamate, AMPA Site (AMPA), Gria1 (gene 50592) (UniProt P19490); test: NVS_LGIC_rAMPA: NovaScreen (NVS) Ligand-Gated Ion Channel Assay for rat Glutamate, AMPA Site (AMPA) (AID 2283324)
# Sequence of rat Glutamate, AMPA Site (AMPA), Gria1 (gene 50592) (P19490 whole entry, looked up): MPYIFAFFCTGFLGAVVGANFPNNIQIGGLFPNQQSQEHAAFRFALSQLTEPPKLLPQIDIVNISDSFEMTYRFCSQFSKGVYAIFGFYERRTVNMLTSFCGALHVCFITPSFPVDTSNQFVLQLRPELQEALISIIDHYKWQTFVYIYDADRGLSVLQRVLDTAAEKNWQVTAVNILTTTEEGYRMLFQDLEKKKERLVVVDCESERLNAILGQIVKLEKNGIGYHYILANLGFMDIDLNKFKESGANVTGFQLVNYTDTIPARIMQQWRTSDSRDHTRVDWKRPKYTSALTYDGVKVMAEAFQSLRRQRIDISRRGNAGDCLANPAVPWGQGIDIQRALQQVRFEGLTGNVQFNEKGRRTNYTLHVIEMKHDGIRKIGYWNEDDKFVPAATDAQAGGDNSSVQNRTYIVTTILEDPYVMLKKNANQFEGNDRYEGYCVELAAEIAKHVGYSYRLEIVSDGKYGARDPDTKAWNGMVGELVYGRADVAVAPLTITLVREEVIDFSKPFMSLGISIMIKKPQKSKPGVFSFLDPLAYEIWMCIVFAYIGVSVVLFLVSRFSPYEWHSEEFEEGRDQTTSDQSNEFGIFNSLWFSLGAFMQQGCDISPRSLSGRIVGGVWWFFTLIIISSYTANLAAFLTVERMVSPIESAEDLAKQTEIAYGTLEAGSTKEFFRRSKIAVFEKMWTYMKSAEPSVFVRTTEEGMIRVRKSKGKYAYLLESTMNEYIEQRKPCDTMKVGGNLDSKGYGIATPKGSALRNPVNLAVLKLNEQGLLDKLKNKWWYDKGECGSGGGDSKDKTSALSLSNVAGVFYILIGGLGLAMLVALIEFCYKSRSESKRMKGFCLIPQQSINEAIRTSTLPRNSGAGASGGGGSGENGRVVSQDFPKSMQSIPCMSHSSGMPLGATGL
# How it was run: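 Screening at 25 uM in duplicate preceded concentration series reaching 50 uM for qualifying compounds. Radioligand displacement on rat forebrain membranes, 1 h, filter-based scintillation readout; reduced binding relative to DMSO.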
# [7] = NVS_IC_rCaBTZCHL: NovaScreen (NVS) Ion Channel Assay for Calcium Channel, Type L, Benzothiazepine Site (CaBTZCHL) (AID 2283337)
# How it was run: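 Rat cortical membrane preparation, cell-free. Radioligand displaced by test chemical; 1.5 h incubation; filtration, scintillation count. DMSO = negative control/baseline. Primary: duplicate, 25 uM; secondary: concentration series.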
# [8] = tested on: guinea pig Histamine Receptor (H2), gene 100729734; test: NVS_GPCR_gH2: NovaScreen (NVS) G Protein-Coupled Receptor Assay for guinea pig Histamine Receptor (H2) (AID 2283342)
# How it was run: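 Guinea pig striatal membrane preparation with specific radioligand; bound counts measured by filtration and scintillation 1 h post-dosing, DMSO as baseline. Chemicals passing a 25 uM duplicate screen were titrated to a 50 uM maximum.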
# [9] = molecular target: bovine Gamma-Aminobutyric Acid Type A Receptor BDZ, alpha 5 site (GABARa5), GABRA5 (gene 523515) (UniProt Q08E50); test: NVS_LGIC_bGABARa5: NovaScreen (NVS) Ligand-Gated Ion Channel Assay for bovine Gamma-Aminobutyric Acid Type A Receptor BDZ, alpha 5 site (GABARa5) (AID 2283323)
# Sequence of bovine Gamma-Aminobutyric Acid Type A Receptor BDZ, alpha 5 site (GABARa5), GABRA5 (gene 523515) (Q08E50 whole entry, looked up): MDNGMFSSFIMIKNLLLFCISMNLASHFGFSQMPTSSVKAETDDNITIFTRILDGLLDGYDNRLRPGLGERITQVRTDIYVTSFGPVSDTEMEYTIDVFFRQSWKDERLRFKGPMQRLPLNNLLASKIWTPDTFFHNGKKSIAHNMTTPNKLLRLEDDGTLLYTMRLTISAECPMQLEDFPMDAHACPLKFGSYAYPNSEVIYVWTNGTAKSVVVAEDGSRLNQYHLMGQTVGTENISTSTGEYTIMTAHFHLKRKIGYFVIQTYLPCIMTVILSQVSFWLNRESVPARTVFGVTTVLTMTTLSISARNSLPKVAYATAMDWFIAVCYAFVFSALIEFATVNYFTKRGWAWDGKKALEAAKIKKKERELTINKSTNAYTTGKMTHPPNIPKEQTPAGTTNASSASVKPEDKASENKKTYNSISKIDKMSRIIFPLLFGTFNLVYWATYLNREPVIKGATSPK
# How it was run: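 Tested first in duplicate at a single 25 uM, with hits re-run in concentration series to a 50 uM maximum. Bovine hippocampal membranes; specific radioligand displacement measured by filter scintillation counting 1 hr post-dose.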
# [10] = molecular target: Glutamate receptor ionotropic, kainate 1 (Rattus norvegicus) (UniProt P22756); test: NVS_IC_rKAR: NovaScreen (NVS) Ion Channel Assay for rat Kainic Acid Receptors (KAR) (AID 2283334; active = hit-call score of the fitted dose curve at least 0.9, where 1 is the maximum; inactive = score below 0.9)
# Sequence of Glutamate receptor ionotropic, kainate 1 (Rattus norvegicus) (P22756 whole entry, looked up): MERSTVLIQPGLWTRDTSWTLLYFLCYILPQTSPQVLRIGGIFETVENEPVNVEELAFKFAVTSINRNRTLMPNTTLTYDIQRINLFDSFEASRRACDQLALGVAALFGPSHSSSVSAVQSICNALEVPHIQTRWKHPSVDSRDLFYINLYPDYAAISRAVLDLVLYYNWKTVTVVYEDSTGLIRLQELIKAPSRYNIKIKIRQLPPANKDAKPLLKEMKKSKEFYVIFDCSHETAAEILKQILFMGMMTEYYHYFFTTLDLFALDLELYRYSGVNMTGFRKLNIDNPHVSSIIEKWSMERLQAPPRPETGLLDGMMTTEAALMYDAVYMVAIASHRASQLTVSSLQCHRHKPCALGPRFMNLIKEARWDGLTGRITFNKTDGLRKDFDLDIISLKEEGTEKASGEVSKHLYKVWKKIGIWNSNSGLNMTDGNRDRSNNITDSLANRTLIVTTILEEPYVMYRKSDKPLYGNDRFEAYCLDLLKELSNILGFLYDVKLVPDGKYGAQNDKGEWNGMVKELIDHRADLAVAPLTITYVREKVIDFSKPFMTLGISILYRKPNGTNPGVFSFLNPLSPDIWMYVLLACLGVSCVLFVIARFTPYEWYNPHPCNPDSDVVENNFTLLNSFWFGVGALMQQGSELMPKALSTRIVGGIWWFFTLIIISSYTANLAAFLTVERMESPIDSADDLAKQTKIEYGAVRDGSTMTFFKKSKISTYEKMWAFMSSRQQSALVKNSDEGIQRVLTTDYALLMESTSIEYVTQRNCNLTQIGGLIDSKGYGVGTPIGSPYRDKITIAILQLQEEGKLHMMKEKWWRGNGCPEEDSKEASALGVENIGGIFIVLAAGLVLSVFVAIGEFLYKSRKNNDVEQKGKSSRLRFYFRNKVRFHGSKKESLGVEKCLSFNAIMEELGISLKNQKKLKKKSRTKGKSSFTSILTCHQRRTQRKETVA
# How it was run: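 Rat forebrain membrane preparation incubated 1 h with radioligand and test chemical; bound signal read by filtration and scintillation. Single-concentration screen at 25 uM, then concentration series to 50 uM maximum.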
# [11] = molecular target: human Androgen Receptor (AR), AR (gene 367) (UniProt P10275); test: NVS_NR_hAR: NovaScreen (NVS) Nuclear Receptor Binding Assay for human Androgen Receptor (AR) (AID 2283332)
# How it was run: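 LnCAP cell-free extract; radioligand displacement read by scintillation counting after 20 h. Primary screen single concentration 25 uM in duplicate, actives then run as concentration series; loss-of-signal fitted relative to DMSO baseline.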
# [12] = molecular target: human Peripheral-type Benzodiazepine Receptor (PBR), TSPO (gene 706) (UniProt P30536); test: NVS_MP_hPBR: NovaScreen (NVS) Membrane Protein Assay for human Peripheral-type Benzodiazepine Receptor (PBR) (AID 2283331);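 also: hits reduce radioligand binding relative to DMSO baseline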
# Sequence of human Peripheral-type Benzodiazepine Receptor (PBR), TSPO (gene 706) (P30536 whole entry, looked up): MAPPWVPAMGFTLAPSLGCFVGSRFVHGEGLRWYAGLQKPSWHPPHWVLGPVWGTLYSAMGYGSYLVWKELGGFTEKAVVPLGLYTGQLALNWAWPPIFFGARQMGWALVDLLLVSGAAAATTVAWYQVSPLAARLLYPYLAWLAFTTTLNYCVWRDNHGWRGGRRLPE
# How it was run: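 Cell-free radioligand displacement, human colonic membranes, 1 h exposure. Filter radiodetection read-out. Single-concentration duplicates (25 uM), then concentration-response for actives; DMSO negative control.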
# [13] = molecular target: rat Gamma-Aminobutyric Acid Type A Receptor, Non-Selective (GABAR-NonSelective), Gabra1 (gene 29705) (UniProt P62813); test: NVS_LGIC_rGABAR_NonSelective: NovaScreen (NVS) Ligand-Gated Ion Channel Assay for rat Gamma-Aminobutyric Acid Type A Receptor, Non-Selective (GABAR-NonSelective) (AID 2283326)
# Sequence of rat Gamma-Aminobutyric Acid Type A Receptor, Non-Selective (GABAR-NonSelective), Gabra1 (gene 29705) (P62813 whole entry, looked up): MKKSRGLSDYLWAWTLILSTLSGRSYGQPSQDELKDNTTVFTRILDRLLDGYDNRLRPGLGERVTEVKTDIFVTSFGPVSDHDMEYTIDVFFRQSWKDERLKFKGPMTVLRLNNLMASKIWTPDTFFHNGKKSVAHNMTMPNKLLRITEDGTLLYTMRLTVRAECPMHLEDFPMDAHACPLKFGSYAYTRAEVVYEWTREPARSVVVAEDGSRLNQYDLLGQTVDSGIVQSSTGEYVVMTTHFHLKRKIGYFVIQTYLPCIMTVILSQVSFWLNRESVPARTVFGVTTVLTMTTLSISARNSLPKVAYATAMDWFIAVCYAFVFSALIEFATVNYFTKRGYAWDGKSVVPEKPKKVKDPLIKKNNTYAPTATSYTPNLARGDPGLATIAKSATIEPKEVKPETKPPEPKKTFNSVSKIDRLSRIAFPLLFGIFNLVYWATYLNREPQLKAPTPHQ
# How it was run: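 Compounds were first screened in duplicate at 25 uM, with actives run as singleton concentration series (max 50 uM). Binding of a radioligand to rat whole-brain GABA-A preparation was measured by filtration and scintillation counting after 1 h, DMSO baseline.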
# NCBI gene 24521 = test: NVS_IC_rKATPCh: NovaScreen (NVS) Ion Channel Assay for rat Potassium Channel, ATP-Sensitive (KATPCh) (AID 2283319)
# How it was run: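 Primary duplicate screen at 25 uM, then singleton concentration series to 50 uM maximum, in a rat cortex membrane radioligand displacement assay. Binding measured by filtration and scintillation 2 h post-dose; DMSO baseline.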
# [14] = molecular target: human Constitutive Androstane Receptor (CAR), NR1I3 (gene 9970) (UniProt Q14994); test: NVS_NR_hCAR_Agonist: NovaScreen (NVS) Nuclear Receptor Binding Assay for human Constitutive Androstane Receptor Agonism (CAR) (AID 2283328)
# Sequence of human Constitutive Androstane Receptor (CAR), NR1I3 (gene 9970) (Q14994 whole entry, looked up): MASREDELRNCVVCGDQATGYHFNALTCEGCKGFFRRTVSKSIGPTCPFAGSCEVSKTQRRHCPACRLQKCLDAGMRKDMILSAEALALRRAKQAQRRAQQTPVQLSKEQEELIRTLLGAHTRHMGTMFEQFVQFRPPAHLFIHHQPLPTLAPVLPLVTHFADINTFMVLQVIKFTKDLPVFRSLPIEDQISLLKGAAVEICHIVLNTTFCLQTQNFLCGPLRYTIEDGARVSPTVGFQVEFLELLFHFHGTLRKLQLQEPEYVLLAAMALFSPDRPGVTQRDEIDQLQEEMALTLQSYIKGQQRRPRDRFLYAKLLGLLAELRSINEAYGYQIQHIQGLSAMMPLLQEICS
# How it was run: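 Actives from a 25 uM duplicate screen were retested in singleton concentration series to 50 uM max. Biochemical TR-FRET assay on extracted CAR protein measured 1 h post-dose, with signal increase over DMSO control.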
compound,measurement,setting,value
COc1cc(C=O)ccc1O,outcome,[1],inactive
CCCCN(CCCC)CCCC,outcome,[2],inactive
NS(=O)(=O)c1cc2c(cc1Cl)NCNS2(=O)=O,outcome,[3],inactive
Cc1c(C(=O)O)c(O)cc2c1C(=O)c1c(O)c([C@@H]3O[C@H](CO)[C@@H](O)[C@H](O)[C@H]3O)c(O)c(O)c1C2=O,outcome,[4],inactive
FC(F)(F)C(F)(F)C(F)(F)C(F)(F)C(F)(F)C(F)(F)CCI,outcome,[5],inactive
CCOc1ccc2c(c1)C(C)=CC(C)(C)N2,outcome,[6],inactive
same,outcome,[1],inactive
CCc1c(C(=O)NN2CCCCC2)nn(-c2ccc(Cl)cc2Cl)c1-c1ccc(Br)cc1,outcome,[5],inactive
same,AC50,[4],11.5 µM (active)
same,outcome,[7],inactive
same,outcome,[8],inactive
COCCOC[C@H](CC1(C(=O)NC2CCC(C(=O)O)CC2)CCCC1)C(=O)Oc1ccc2c(c1)CCC2 (some centres not stated),outcome,[6],inactive
Cc1cc(NC(=O)C(=O)O)cc(C)c1Oc1ccc(O)c2c1CCC2,outcome,[6],inactive
CCCCc1ccc2c(n1)[C@@H](c1ccc(OC)cc1C[C@H](C)C(=O)O)[C@H](C(=O)O)[C@H]2c1ccc2c(c1)OCO2,AC50,[9],27.5 µM (active)
CCCCCCCC=O,outcome,[6],inactive
same,outcome,[10],inactive
CC(=O)OCCOCCOCCOC(C)=O,outcome,[1],inactive
O=C(N[C@@H](Cc1ccccc1)[C@@H](O)C(=O)N1C[C@@H](O)[C@@H](O)C1)c1cc2cc(Cl)ccc2[nH]1,outcome,[4],inactive
same,outcome,[7],inactive
CCCCCCCCCCC,outcome,[11],inactive
Cc1cc(=O)[nH]c(=S)[nH]1,outcome,[5],inactive
C=CCOC(=O)c1ccccc1C(=O)OCC=C,AC50,[12],25 µM (active)
same,outcome,[3],inactive
Cc1cccc([N+](=O)[O-])c1C,outcome,[1],inactive
Nc1ccccc1N,outcome,[12],inactive
COc1cc(S(=O)(=O)O)c(C)cc1N=Nc1c(O)ccc2cc(S(=O)(=O)O)ccc12,outcome,[10],inactive
same,outcome,[7],inactive
COc1cc(-c2nc(NC(=O)c3cc4cc(C)cc(C)c4n3CC(=O)O)sc2CCC2CCCCC2)c(OC)cc1Cl,AC50,[5],6.08 µM (active)
same,AC50,[4],9.13 µM (active)
Nc1ccc(S(=O)(=O)c2ccc(N)cc2)cc1,AC50,[3],3.28 µM (active)
CCCCCCC(=O)OCC,outcome,[10],inactive
Nc1nc(N)c2nc(CNc3ccc(C(=O)N[C@@H](CCC(=O)O)C(=O)O)cc3)cnc2n1,AC50,[5],25 µM (active)
same,AC50,[6],23.2 µM (active)
same,outcome,[13],inactive
same,outcome,[10],inactive
CCCc1cc(=O)[nH]c(=S)[nH]1,outcome,NCBI gene 24521,inactive
CCCCCCCCCCCCCO,outcome,[14],inactive
